Assay outcomes: PubChem, National Center for Advancing Translational Sciences (NCATS)
AMA1-RON2 inh: qHTS for Inhibitors of AMA1-RON; Towards Development of Antimalarial Drug Lead: Primary Screen; Potency, µM (doses to about 58.2 µM), usual class: inhibitors; AlphaScreen AMA1-biotinylated RON2 peptide binding; 360,000 tested, 0.2% active; also: nearly all actives have a fitted effect of over 45% in size
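AMA1 (3D7) with his tag at 25 nM final met compounds first, then biotinylated RON2 peptide at 25 nM; detection used donor plus acceptor beads, 10 µg/mL apiece, read by AlphaScreen after 30 min at room temperature.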
Cycloheximide cs: Cycloheximide Counterscreen for Small Molecule Inhibitors of Shiga Toxin; cell reporter, cycloheximide protein synthesis inhibition counterscreen; max response, %; 300,000 tested, 12% active; AID 2314, 2010; in the data active = max response mostly above about 13%, no sharp cut-off; inactive = mostly below about 14%; also: read at 38.3 µM for the half of the compounds with a filed dose
Shiga toxin inh: A qHTS for Small Molecule Inhibitors of Shiga Toxin; inhibition, % at 38.7 µM; AID 2315, 2010; Vero cells, Shiga toxin protein synthesis inhibition reporter; 290,000 tested, 9.2% active; in the data active = inhibition mostly above about 28%, no sharp cut-off; inactive = mostly below about 43%
AmpC inh no detg: qHTS Inhibitors of AmpC Beta-Lactamase (assay without detergent) | AmpC nitrocefin hydrolysis, absorbance 480 nm, 0.0001% Triton | 330,000 tested, 0.52% active | AID 485341, 2010 | P00811 | Potency, µM (series often up to 57.1 µM), most hits filed as inhibitors; also: nearly all actives have a fitted effect of over 20% in size
Target sequence (P00811 whole entry, looked up): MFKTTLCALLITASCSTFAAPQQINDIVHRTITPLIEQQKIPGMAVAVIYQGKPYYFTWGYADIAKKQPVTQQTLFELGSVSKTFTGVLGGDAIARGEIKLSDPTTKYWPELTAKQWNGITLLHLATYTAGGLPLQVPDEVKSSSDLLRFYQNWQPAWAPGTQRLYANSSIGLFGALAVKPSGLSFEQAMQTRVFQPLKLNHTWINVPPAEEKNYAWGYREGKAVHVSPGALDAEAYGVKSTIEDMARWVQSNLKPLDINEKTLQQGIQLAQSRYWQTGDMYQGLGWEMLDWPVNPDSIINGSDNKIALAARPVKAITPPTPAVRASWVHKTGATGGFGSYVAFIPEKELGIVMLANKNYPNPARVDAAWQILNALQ
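AmpC (5.3 nM in the dispensed reagent) in 20 mM phosphate pH 7.0 with 0.01% (detergent screen) or 0.0001% Triton X-100 was preincubated with compounds for 15 min at room temperature. Nitrocefin was then added from an 800 uM solution, and hydrolysis was followed at 480 nm.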
AmpC inh detg: qHTS Inhibitors of AmpC Beta-Lactamase (assay with detergent). P00811. AmpC hydrolysis of nitrocefin, absorbance 480 nm, 0.01% Triton. Potency, µM (doses to about 114 µM), usual class: inhibitors. 370,000 tested, 0.041% active; also: nearly all actives have a fitted effect of over 25% in size
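AmpC (5.3 nM in the dispensed reagent) in 20 mM phosphate pH 7.0 with 0.01% (detergent screen) or 0.0001% Triton X-100 was preincubated with compounds for 15 min at room temperature. Nitrocefin was then added from an 800 uM solution, and hydrolysis was followed at 480 nm.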
SARS PLP yeast: qHTS of Yeast-based Assay for SARS-CoV PLP. S. cerevisiae expressing SARS-CoV PLpro, growth rescue. Potency, µM (highest dose often 32.9 µM), usual class: activators. 330,000 tested, 0.19% active; calls by dose curve; also: nearly all actives have a fitted effect of over 55% in size
Of the large screens only hits and unclear results are named; the others gave an inactive call. Only a selection was taken, and hits are over-represented in it overall. Unless noted, calls follow the shape of the dose curve; as a rule, active = well fitted curve in the direction sought with a large enough effect; inconclusive = small, poorly fitted or top-dose-only effect, or another doubt; inactive = no such curve, though single readings can be large; an effect the other way counts as inactive or inconclusive.

O=C(/C=C/c1ccc2c(c1)OCO2)Nc1ccc(Cl)cn1	Cycloheximide cs 34, Shiga toxin inh 78, AmpC inh detg inconclusive
COc1ccc2[nH]c(C)c(CCNCc3cc(OC)c(OC)c(OC)c3)c2c1	none
COc1ccc(/C=N/NC(=O)c2[nH]c(C)c(C(=O)N/N=C/c3ccc(OC)cc3)c2C)cc1	AmpC inh detg inconclusive
COCC(=O)OCC(=O)Nc1cc(C)c(C)cc1[N+](=O)[O-]	Cycloheximide cs 16, AmpC inh detg inconclusive
CCOc1ccc(NS(=O)(=O)c2ccc(OCC(=O)NCc3ccncc3)cc2)cc1	none
O=C(OCC(=O)N1CCOCC1)c1ccc(Br)cc1	Cycloheximide cs 19.8, AmpC inh detg inconclusive
C/C(=N\NC(=S)NCc1ccccc1)c1ccc(C(C)(C)C)cc1	Cycloheximide cs 12, SARS PLP yeast inconclusive
O=C(O)c1ccccc1S(=O)CCO (configuration not stated)	none
O=C(Nc1ccc(Cl)cc1C(F)(F)F)c1ccccc1Cl	Cycloheximide cs 12.7
Cc1cc(C(=O)NCc2cccs2)ccc1[N+](=O)[O-]	Cycloheximide cs 14
C=CCn1c(SCC(=O)NCCOC)nnc1-c1cc2c(s1)CCC(CC)C2 (configuration not stated)	Cycloheximide cs 15
CC(=O)Nc1ccc(C(=O)OCc2ccc(F)cc2)cc1	none
O=C1NC(=S)N/C1=C/c1cccnc1	none
Cc1cccc(N2C(=O)/C(=C/c3ccc(N4CCN(C)CC4)o3)C(=O)NC2=S)c1C	AmpC inh detg inconclusive
Cc1nc2cc3ccccc3cc2c(=O)[nH]1	Cycloheximide cs 31, Shiga toxin inh 46
Nc1c(C(=O)Nc2ccccc2)sc2ncc([N+](=O)[O-])cc12	none
Cc1cc(/C=C2\SC(=S)N(C)C2=O)c(C)n1-c1cccc(O)c1	Cycloheximide cs 58.8, Shiga toxin inh 107.5
CCOc1cccc(/C=N/NC(=S)Nc2ccccc2[N+](=O)[O-])c1O	Cycloheximide cs 38, Shiga toxin inh 154
N#Cc1ccc(S(=O)(=O)N2CCN(C(=O)c3cn(-c4ccccc4)nc3-c3cccnc3)CC2)cc1	none (no result: Cycloheximide cs, Shiga toxin inh, AmpC inh no detg, AmpC inh detg, SARS PLP yeast)
O=C(CSc1ccc(Cl)cc1)N/N=C/c1ccc([N+](=O)[O-])o1	Cycloheximide cs 14.0
C/C(=N\NC(=O)c1cc(C)oc1C)c1ccc(N2CCOCC2)cc1	Cycloheximide cs 37, Shiga toxin inh 54, AmpC inh detg inconclusive
COCC(C)n1c(C)cc(C(=O)Cn2nc(C(=O)O)c3ccccc3c2=O)c1C (configuration not stated)	Shiga toxin inh 55
CCOc1ccc(N2C(=O)/C(=C/c3ccccc3)N=C2SC)cc1	none
CC(C)(C)c1ccc(OCC(=O)NNC(=S)NC(=O)c2ccco2)c(Br)c1	none
OC(COc1ccc2ccccc2c1)CN1CCCC1 (configuration not stated)	Cycloheximide cs 18, AmpC inh detg inconclusive
Cc1ccc(NCc2ccc([N+](=O)[O-])s2)cc1	AMA1-RON2 inh inconclusive, Cycloheximide cs 25.3, Shiga toxin inh 49.0
CCOc1ccccc1N1CCN(S(=O)(=O)c2cc(C)ccc2OC)CC1	Cycloheximide cs 51.3, Shiga toxin inh 63.8
NC1=NC2(CCCCC2)N(c2ccc(F)cc2)C(N)=N1	none
COc1ccc(C(=O)NCCNc2ccccc2[N+](=O)[O-])cc1	Cycloheximide cs 32, Shiga toxin inh 77
COc1ccc(C(=O)N/N=C(\C)CC(=O)Nc2ccc3c(c2)OCCO3)c(OC)c1	none
COc1cc(-c2nc(-c3ccccn3)no2)cc(OC)c1OC	Cycloheximide cs 17, Shiga toxin inh 81
CCOC(=O)C1CCN(C(=O)COc2ccc(C(=O)c3ccccc3)cc2)CC1	none (no result: Cycloheximide cs, Shiga toxin inh, AmpC inh detg)
Cc1ccccc1OCC(=O)Nc1nnc(C2CCCCC2)s1	none
CCCCC(=O)Nc1cccc(NC(=O)C(C)C)c1	none
Cn1c(=O)c2c(nc(NCc3ccco3)n2CC(O)CO)n(C)c1=O (configuration not stated)	none
Cc1cccc(C2C=C(c3ccc(F)cc3)Nc3nc4ccccc4n32)c1 (configuration not stated)	none (no result: AMA1-RON2 inh, Cycloheximide cs, Shiga toxin inh, AmpC inh no detg, SARS PLP yeast)
O=C(NCc1ccc2c(c1)OCO2)c1ccc2c(c1)OCO2	Cycloheximide cs 26, Shiga toxin inh 46
Cc1cc(C)cc(CC2CC(=O)N(c3nc(C)cc(C)n3)C2=O)c1 (configuration not stated)	Cycloheximide cs 27, Shiga toxin inh 51
CCOc1ccc(C(O)c2nccn2C)cc1 (configuration not stated)	Cycloheximide cs 42, Shiga toxin inh 108
CCN(CC)c1ccc2c(C)c(-c3ccc(N)cc3)c(=O)oc2c1	Cycloheximide cs 27, Shiga toxin inh 34, AmpC inh detg inconclusive
Cc1nc(SCc2ccc(Cl)c(Cl)c2)n[nH]1	Cycloheximide cs 16, AmpC inh detg inconclusive
NS(=O)(=O)c1ccc(N/N=C/c2ccc(O)cc2O)c([N+](=O)[O-])c1	none
CCc1ccccc1Nc1ncnc2c1nc1n2CCCC1	none (no result: AMA1-RON2 inh, Cycloheximide cs, Shiga toxin inh, AmpC inh no detg, SARS PLP yeast)
CCN(CC)C(=O)CSc1nc2ccc(NC(=O)CSc3nccn3C)cc2s1	Cycloheximide cs 14
N#C/C(=C(/O)c1ccc(-c2cccc([N+](=O)[O-])c2)o1)c1nc2ccccc2s1	Shiga toxin inh 53
Cc1ccc(NC(=O)Nc2ccc3c(c2)nc(C)n3C)cc1C	Cycloheximide cs 45, Shiga toxin inh 108 (no result: AMA1-RON2 inh)
Cc1sc(NC(=O)c2ccc(Cl)s2)c(C(N)=O)c1C	Cycloheximide cs 68, Shiga toxin inh 103, AmpC inh detg inconclusive
O=C(CN1CCN(Cc2ccc(F)cc2Cl)C1=O)NCCc1ccccc1	Cycloheximide cs 14
Cc1ccc(-c2ccc(OCC(=O)N3CCOCC3)cc2)cc1	Cycloheximide cs 41.8, Shiga toxin inh 61.6
CCn1c(=O)c(C(=O)NNS(=O)(=O)c2ccc(NC(=O)OC)cc2)c(O)c2ccccc21	none
Cc1n[nH]c(C)c1S(=O)(=O)Nc1ccc2c(c1)OCCO2	Cycloheximide cs 51, Shiga toxin inh 36
O=[N+]([O-])c1ccc2nc(C3CCCCC3)[nH]c2c1	Cycloheximide cs 18, Shiga toxin inh 46, AmpC inh detg inconclusive
O=C(c1cc(COc2ccc(F)cc2F)on1)N1CC[C@@H]2CCCC[C@H]2C1	none
COc1cc(/C=N/NC(=O)C2COc3ccccc3O2)cc(OC)c1OC (configuration not stated)	AmpC inh detg inconclusive
Cn1c(NCc2ccco2)nc2ccccc21	Cycloheximide cs 12
CSCC[C@H](NC(=O)[C@@H]1Cc2ccccc2CN1)C(=O)Nc1cccc(C)c1	none
CNc1ccc(-c2nc3ccccc3s2)cc1	none (no result: AMA1-RON2 inh, AmpC inh no detg, AmpC inh detg, SARS PLP yeast)
COc1ccc(OCCC(=O)N2CCOCC2)cc1	none
CCOC(=O)c1ccc(NC(=S)Nc2cccc(N)n2)cc1	Cycloheximide cs 50.1, Shiga toxin inh 81.2
Cc1cc(C(=O)Nc2nc(C)c(C(=O)N(C)C)s2)ccc1[N+](=O)[O-]	Cycloheximide cs 34, Shiga toxin inh 54
CC(C)(C)n1nnnc1C(c1cccnc1)N(Cc1ccccc1)Cc1cccs1 (configuration not stated)	none
